Hits are enriched below; roughly 3.8% of the tested compounds scored in any of these assays.
PLK1 PBD inh – blocks phosphopeptide binding to human PLK1 polo-box domain | Plk1 PBD binding of FITC phosphopeptide, fluorescence polarization | Potency, µM, inactives show max response, negative = inhibition, actives largely listed as inhibitors | P53350 | 360,000 tested, 2.8% active; also: potency is read from the fitted curve at half-maximal effect; series mostly up to about 57 µM; % is scaled to controls: 0 for no effect and ±100 for the full control effect; nearly all actives have a fitted effect of over 65% in size
KCNH2 WT inh – inhibitors of human wildtype KCNH2 potassium channel. Q12809. U2OS, BacMam KCNH2, thallium flux FluxOr; stronger effect = lower value. activity change, % at 1.84 µM. 340,000 tested, 0.37% active. AID 720551;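 active = maximum activity change below -70%; inconclusive = maximum activity change between -70% and -50%; inactive = maximum activity change above -50%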; also: % is scaled to controls: 0 for no effect and ±100 for the full control effect
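U2OS cells were transduced with wild-type KCNH2 virus (2.03 x 10^8 / mL) for 4 h at room temperature, then cultured overnight at 37 C. Thallium flux was read with FluxOr dye. Rate constants were normalized to DMSO controls.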
CBFb-RUNX1 inh – inhibitors of human CBF-beta and RUNX1 interaction; Q01196+Q13951; AlphaScreen CBFb-His/RUNX1-biotin binding, biochemical; Potency, µM (titrated, usually from 59.8 µM), inactives show top-dose activity, negative = inhibition, actives largely listed as inhibitors; 230,000 tested, under 10 active; AID 1477; also: % of control where 0% means no effect
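Interaction loss through any mechanism counts as activity. Pre-formed complex of His-CBF-beta and biotin-RUNX1 (30 nM apiece) is incubated with compound 15 min, then with 50 ng nickel and 50 ng streptavidin beads for 90 min before AlphaScreen detection.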
VDR inhibitor – blocks the human vitamin D receptor | P11473 | VDR-SRC2-3 peptide fluorescence polarization, 2 h | Potency, µM, for inactives: max response, negative = inhibition, most hits filed as inhibitors | 400,000 tested, 0.93% active | AID 504847; also: potency is read from the fitted curve at half-maximal effect; % is scaled to controls: 0 for no effect and ±100 for the full control effect
Target sequence (P11473 whole entry, looked up): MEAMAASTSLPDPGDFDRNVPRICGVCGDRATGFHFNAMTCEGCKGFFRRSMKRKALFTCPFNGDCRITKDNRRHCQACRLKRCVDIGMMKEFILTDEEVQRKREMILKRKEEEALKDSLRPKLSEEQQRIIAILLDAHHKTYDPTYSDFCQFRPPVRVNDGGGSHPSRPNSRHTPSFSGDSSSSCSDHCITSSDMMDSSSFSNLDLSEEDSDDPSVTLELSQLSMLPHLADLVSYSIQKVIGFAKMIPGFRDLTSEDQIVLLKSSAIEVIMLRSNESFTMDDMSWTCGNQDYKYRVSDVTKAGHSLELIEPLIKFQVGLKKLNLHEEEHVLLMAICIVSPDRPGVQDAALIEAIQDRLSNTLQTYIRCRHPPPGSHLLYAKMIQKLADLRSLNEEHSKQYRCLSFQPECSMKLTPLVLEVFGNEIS
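Inhibition of the VDR/SRC2-3 peptide interaction is quantified by fluorescence polarization. Compounds (23 nl, pintool) incubate with the reagents for 2 hours at ambient room temperature.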
MBNL1-CUG inh – MBNL1-poly(CUG) RNA binding inhibition. 280,000 tested, 0.036% active. TR-FRET MBNL1-His/biotin-(CUG)12 binding, 665/545 ratio. Potency, µM (top dose mostly 57.5 µM), for the others: at the top dose activity change, negative = inhibition, usual class: inhibitors. AID 2675. Q9NR56; active = well fitted inhibition curve with a large enough effect in the signal ratio, with a control signal flat, not every such curve was filed as active; inconclusive = small, poorly fitted or top-dose-only effect, or effect the other way, or a change in a side signal; inactive = no such curve, though single readings can be large or run the other way; the % refers to the signal ratio; also: potency is read from the fitted curve at half-maximal effect; % is scaled to controls: 0 for no effect and ±100 for the full control effect
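TR-FRET between His-tagged MBNL1 and biotin-(CUG)12 RNA, detected with Tb anti-His antibody (0.055 ng/ul) and streptavidin-XL665 (5 nM), 60 min at room temperature. Compounds titrated 92 nM to 58 uM; 665/545 nm ratio normalized to buffer and complex controls.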
KCNH2 3.1 inh – KCNH2 3.1 (human) potassium channel inhibition; U2OS KCNH2 3.1, thallium flux FluxOr; stronger effect = lower value; activity change, % (tested at about 1.8 µM); 340,000 tested, 0.95% active; AID 720553;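 active = maximum activity change below -70%; inconclusive = maximum activity change from -70% to -50%; inactive = maximum activity change above -50%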;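 also: thallium influx rate constant from kinetic fluorescence after stimulation buffer; % is scaled to controls: 0 for no effect and ±100 for the full control effect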
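Thallium flux read-out: FluxOr dye with Red40 quencher in HBSS/HEPES, 45 min at RT. Rate constants from kinetic reads were normalized to positive and negative DMSO controls. Cells: U2OS virally expressing the 3.1 isoform.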
The depositor's hits bear a star; i = inactive; ? = inconclusive; . = not tested or not shown; [ ] = remark or other dose. Unless noted, calls follow the shape of the dose curve; as a rule, active = well fitted curve in the direction sought with a large enough effect; inconclusive = small, poorly fitted or top-dose-only effect, or another doubt; inactive = no such curve, though single readings can be large; an effect the other way counts as inactive or inconclusive.

SMILES | PLK1 PBD inh | KCNH2 WT inh | CBFb-RUNX1 inh | VDR inhibitor | MBNL1-CUG inh | KCNH2 3.1 inh
O=C(Nc1ccc2nc3n(c(=O)c2c1)CCCC3)c1cccnc1Cl | 19µM* | -1 | . | ? | . | -3
CS(=O)(=O)N1CCN(C(=O)C2c3ccccc3Oc3ccccc32)CC1 | -10% | 34 | 10% | -2% | 9% | -185*
O=C1C(Cl)=C(Nc2ccccc2O)C(=O)N1c1ccccc1 | 8.4µM* | -9 | 0% | ? | ? | -1
COC(=O)C1=C(C(=O)OC)[C@@H]2N(C)c3ccc(OC)cc3[C@@]23C[C@@H](C(=O)OC)N(C(C)=O)C3=N1 | . | . | 0%[13.1 µM] | . | . | .
CSc1ccccc1C(=O)Nc1ccccc1C(=O)NC(C)C | 30µM* | -10 | 0% | 79µM* | -3% | 14
CCc1ccc(OCCCC(=O)Nc2nnc(C3CCCO3)s2)cc1 (centres undefined) | 0% | -248* | 2% | -1% | -3% | 0
Cc1ccc(S(=O)(=O)N2CCN(c3ccnc(-c4cccs4)n3)CC2)cc1 | . | . | . | 20% | . | .
CCN1CCN(CC(=O)N2N=C(c3ccc(OC)cc3)CC2c2ccc(OC)cc2)C(=O)C1=O (centres undefined) | 27µM* | -27 | 2% | 4% | 0% | 6
CSc1ccc(CCNC(=O)CCc2c(C)nc3ncnn3c2C)cc1 | . | . | . | -18% | . | .
Cc1ccc(NC(=O)Nc2cn(CC(C)C)c(=O)c3ccccc23)cc1N(C)C | . | . | . | 4% | . | .
CCN(CC)c1ccc(NC(=S)NC(=O)c2ccco2)cc1 | 21µM* | -19 | ? | 79µM* | 4% | -1
CCOC(=O)C1=C(O)/C(=C/c2ccc(-c3ccccc3C(=O)O)o2)SC1=Nc1ccc(C)cc1 | ? | 4 | -3% | 79µM* | ? | -4
COc1ccc(/C=C/C(=O)Nc2cc(S(=O)(=O)N3CCCCC3)ccc2N2CCCCC2)cc1OC | -5% | 1 | 12% | 9% | -2% | -8
O=C(Oc1ccccc1)c1ccc(NC(=O)c2ccco2)cc1 | 24µM* | -1 | 7% | -22% | 18% | 9
CCOC(=O)c1c(NC(=O)CNC2CCCCC2)sc(C)c1C | -19% | 6 | -1% | 33% | -10% | -83*
COCCn1c(SCc2ccc(Cl)cc2)nc2c1c(=O)[nH]c(=O)n2C | -1% | -8 | . | -1% | . | 13
COC(=O)C1=C(C(=O)OC)SC2(S1)C(C(=O)OC)=C(C(=O)OC)SC1=C2c2cc(C)ccc2NC1(C)C | 3.4µM* | -11 | -1% | ? | 2% | -13
O=C(NCCNC(=O)c1ccccc1Br)c1ccccc1Br | -8% | -6 | . | 13% | 6% | -114*
S=c1nccc(-c2cccs2)[nH]1 | 12µM* | -6 | 2% | ? | ? | 7
Cc1ccc(-n2nc(C)c3c(C(F)(F)F)cc(-c4cccnc4)nc32)cc1Cl | . | . | . | -8% | . | .
Cn1nnnc1SCCNCc1ccc(Cl)cc1 | -16% | 0 | 10% | -8% | -3% | -95*
CC(C)(COP(=O)(O)OP(=O)(O)OC[C@H]1O[C@@H](n2cnc3c(N)ncnc32)[C@H](O)[C@@H]1OP(=O)(O)O)C(O)C(=O)NCCC(=O)NCCS (some centres undefined) | . | . | . | 0% | . | .
CCOc1ccc(-n2nc(CO)c(C(=O)NCC(C)O)n2)cc1 (centres undefined) | . | . | . | 4% | . | .
Cc1ccc(C)c(NC(=O)CCn2nc(C)cc2C)c1 | 2% | 2 | 5% | 8% | -1% | 0
O=C(O)c1cc(=O)n(Cc2ccccc2)c(=O)[nH]1 | 0% | -3 | . | -12% | -2% | -9
SMILES | PLK1 PBD inh | KCNH2 WT inh | CBFb-RUNX1 inh | VDR inhibitor | MBNL1-CUG inh | KCNH2 3.1 inh
COC(=O)Nc1ccc(S(=O)(=O)N2CCC(C(=O)N3CCC(C)CC3)CC2)cc1 | 9.5µM* | 0 | -3% | ? | -2% | 21
O=C(CSc1nc2c([nH]c3ccccc32)c(=O)n1-c1ccc(F)cc1)N1CCCc2ccccc21 | . | . | . | 6% | . | .
COc1ccc(C2C(C(=O)Nc3cc(C)on3)c3ccccc3C(=O)N2C)cc1 (centres undefined) | 24µM* | -5 | 0% | -15% | 16% | 5
CCCS(=O)(=O)c1ncc(Cl)c(C(=O)N(Cc2ccccc2)Cc2ccco2)n1 | . | . | . | 22µM* | . | .
COc1cc2c(c(OC)c1)C(c1cccc(F)c1F)CC(=O)N2 (centres undefined) | . | . | . | -10% | . | .
COCc1[nH]nc2c1C(c1ccsc1)C(C#N)=C(N)O2 (centres undefined) | 27µM* | -34 | 3% | -4% | -2% | -4
OCC1(Cc2ccccc2)CCN(CCCC2CCCC2)CC1 | -9% | -35 | -1% | 7% | -7% | -75*
O=C(COC(=O)CC1SC(N2CCCC2)=NC1=O)Nc1c(F)c(F)c(F)c(F)c1F (centres undefined) | -13% | -5 | . | 26% | . | -74*
Cc1nn(-c2ccc(N3CCCCC3)nn2)c(C)c1CCC(=O)NCc1ccc(Cl)cc1 | . | . | . | 12% | . | .
COc1ccc2c(c1)OC/C(=C\c1ccc(OC)c(O)c1)C2=O | . | . | -15% | 20µM* | . | .
COc1ccc(-c2nc(C)c(CCNC(=O)c3ccccc3Br)s2)cc1OC | . | . | . | -2% | . | .
OCC1(CCc2ccccc2)CCN(Cc2ccccc2Cl)CC1 | -1% | 30 | -10% | -6% | ? | -80*
Cc1ccc(C(=O)Nc2nnc(S(=O)(=O)N3CCCc4ccccc43)s2)cc1 | . | . | . | 1% | . | .
CC1=C(C(=O)Nc2ccccc2C)C(c2cccs2)n2nc(SCc3ccccc3)nc2N1 (centres undefined) | . | . | . | 2% | . | .
C=C(C)CSc1nc2sc3c(c2c(=O)n1-c1ccccc1)CCC(C)C3 (centres undefined) | . | . | . | -21% | . | .
O=S(Cc1ccc(Br)cc1)Cc1nnc(SCc2ccc(Br)cc2)n1-c1ccccc1 (centres undefined) | -2% | -16 | -4% | 17% | 9% | -74*
COc1ccc2c(c1)Cc1sc(NC(=O)c3ccccc3C)nc1-2 | . | . | . | 25µM* | . | .
C[C@@]12C=Cc3occc3[C@H]1CC[C@@]13C[C@@H](CC[C@H]12)[C@@](O)(CO)C3 | . | . | 3% | ? | . | .
Nc1nnc2c(n1)[nH]c1ccccc12 | . | . | . | -1% | . | .
O=C(CN1C(=O)c2ccccc2Sc2ncccc21)Nc1cccc(C(F)(F)F)c1 | . | . | . | -1% | . | .
COc1cc(NS(=O)(=O)c2cnc(N)nc2)cc(OC)c1 | . | . | . | 2% | . | .
O=C(Nc1ccc2[nH]c(=S)sc2c1)c1ccccc1 | ? | 0 | -1% | ? | -10% | 15
S=c1[nH]nc2n1CCCN2 | 30µM* | -8 | -1% | -2% | -6% | -3
